Measurements taken from PubChem BioAssay AID1159580 (chemical genetic matrix, 2015).
About 2,000 (36%) of roughly 5,500 compounds were called active. About 18% were inconclusive and are not listed. Cut-off read from the data, not from the text of the source: active = normalized growth mostly below about 0.91 (no sharp cut-off); inconclusive = no clear call, values can overlap the other calls; inactive = mostly above about 0.92. Some of the results follow.

Assay: chemical genetic growth profiling, strain panel (AID 1159580);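 note: tested at 20 µM; growth read once vehicle control cultures reached saturation at 30 °C; 1 = growth at the plate median or of vehicle wells; lower values mean less growth of the strain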
Conditions: S. cerevisiae deletion strains, growth OD
[1] = locus YAL040C, strain CLN3, stronger effect = lower value
[2] = locus YCL061C, strain MRC1 (second series), stronger effect = lower value
[3] = locus YDR363W, strain ESC2, stronger effect = lower value
[4] = locus YER002W, strain NOP16, stronger effect = lower value
[5] = locus YNL175C, strain NOP13, stronger effect = lower value
[6] = locus YNL197C, strain WHI3, stronger effect = lower value
[7] = locus YNL224C, strain SQS1, stronger effect = lower value
[8] = locus YNL322C, strain KRE1, stronger effect = lower value
[9] = locus YOR083W, strain WHI5 (second series), stronger effect = lower value
[10] = locus YPL241C, strain CIN2, stronger effect = lower value

Measured: normalized growth

Brc1c(NC2=NCCN2)ccc2nccnc12
inactive: [1] 1.01 | [2] 1 | [3] 1 | [4] 1.01 | locus YGR229C, strain SMI1, stronger effect = lower value 1.01 | locus YMR307W, strain GAS1, stronger effect = lower value 0.994 | [5] 0.989 | [6] 0.981 | [7] 0.994 | [8] 1 | [9] 1 | [10] 1

CCN(CCCl)Cc1ccccc1Br
inactive: [1] 1.06 | [2] 0.994 | [3] 0.91 | [4] 1.04 | locus YJR075W, strain HOC1, stronger effect = lower value 0.994 | locus YNL153C, strain GIM3, stronger effect = lower value 1.02 | [5] 1 | [6] 1.02 | [7] 0.995 | [8] 0.974 | [9] 0.968 | [10] 0.999
